# Reference: PubChem BioAssay (NCATS)
# Inconclusive results are not listed. Calls of active or inactive are those of the source. Calls follow the shape of the dose curve; as a rule, active = well fitted inhibition curve with a large enough effect; inconclusive = small, poorly fitted or top-dose-only effect; inactive = no such curve, though single readings can be large or run the other way.
# Target: Cytochrome P450 2D6 (Homo sapiens) (UniProt P10635)
# Experiment: qHTS for inhibitors of CYP2D6 against the NCATS DSHEA and TCM libraries (AID 1919972)
# Settings: CYP2D6 enzymatic inhibition, luminescence qHTS; series mostly up to 34.1 µM
# Excerpt: Assay Development and Screening Technology Laboratory (ADST)
# National Center for Advancing Translational Sciences (NCATS), Rockville, MD
# National Institute of Health (NIH), Bethesda, Maryland
# Dietary Supplements and Natural Products have minor oversight of their safety and efficacy. We assembled a collection of Dietary Supplements and Natural Products (DSNP) as well as Traditional Chinese Medicinal (TCM) Plant extracts, which were screened against an in vitro panel of assays, including a liver cytochrome p450 enzyme panel, CAR/PXR signaling pathways, and P-gp transporter assays, to assess their activity. This pipeline facilitated the interrogation of Natural Product-Drug Interaction (NaPDI) through prominent metabolizing pathways. In addition, we compared the activity profiles of the DSNP/TCM substances with those of an approved drug collection. Many of the approved drugs have well-annotated mechanisms of action (MOA) while the MOAs for most of the DSNP and TCM samples remain unknown. Based on the premise that compounds with similar activity profiles tend to share similar targets or MOA, we clustered the library activity profiles to identify overlap with the NCATS Pharmaceutical Collection to predict the MOAs of the DSNP/TCM substances. Overall, we highlight four significant bioactivity profiles (measured by p-values) as examples of this prediction. To assess broad cytotoxicity, we employed screening against a HepG2 cell line. In addition, transporter-mediated drug interactions are utilized in the characterization of DDIs using a P-glycoprotein (P-gp) assays. To profile potential P-gp activity, a differential cell viability was measured against two cell lines: a parental KB-3-1 human cervical adenocarcinoma cell line and the drug-resistant subline KB-8-5-11 that overexpresses P-gp.
# To this end, we profiled both collections for potential CAR and/or PXR activity, employing a previously published 1536-well qHTS assay.
# [1] Lee TD, et al. A High-Throughput Screen of a Library of Therapeutics Identifies Cytotoxic Substrates of P-glycoprotein. Mol Pharmacol. Nov 2019;96(5):629-640. doi:10.1124/mol.119.115964
# PROTOCOL TABLE (as described by Inglese J, Shamu CE and Guy RK. 2007)
# SEQUENCE No. (e.g., 1, 2, 3, etc.); […] (e.g., Cells, Incubation, Reagent, etc.); VALUE; DESCRIPTION.
# 1; Reagent; 2 uL; cytochrome P450 enzyme and luciferin substrate or buffer only, white solid-bottom Greiner plate.
# 2; Compounds and control; 16 nL; Kalypsis pintool (Wako USA) equipped with a 1536-well pin head to transfer to the assay plates.
# 3; Incubation; 15 min; room temperature.
# 4; Reagent; 2 uL; nicotinamide adenine dinucleotide phosphate (NADPH).
# 5; Incubation; 30 - 45 min; room temperature in the dark.
# 6; Reagent; 4 uL; P450-Glo assay detection reagent.
# 7; Centrifuge; 1000 RPM; 15 seconds.
# 8; Incubation; 30 min; room temperature.
# 9; Read; Luminescence; ViewLux plate reader.
# NOTES (numbers refer to Sequence numbers above)
# 1. A 2 uL mixture of corresponding enzymes and luciferin substrate (final concentrations CYP enzyme-specific and pro-luciferin substrate-specific) or minus-enzyme (assay buffer conditions supplied by the manufacturer for respective enzyme isoform; typically, 100 mM KPO4) and luciferin substrate were dispensed using a BioRAPTR FRD (Beckman Coulter, Brea, CA) into columns of a 1536-well white solid-bottom medium binding plate (Greiner Bio-One, Monroe, NC). Five isoforms of cytochrome P450 were used (CYP1A2, CYP2C9, CYP2C19, CYP2D6, and CYP3A4).
# 2. Substances (final concentrations of most substances ranged from 19.5 nM to […] uM) and controls (CYP-specific) were transferred (16 nL) via pintool (Wako Automation, Richmond, VA). Intraplate controls furafylline (CYP1A2), sulfaphenazole (CYP2C9), ketoconazole (CYP2C19), quinidine (CYP2D6), and ketoconazole (CYP3A4) were used correspondingly.
# 3. Assay plates were incubated at room temperature for 15 min.
# 4-5. […]
# % is scaled to controls: 0 for no effect and ±100 for the full control effect.
# Chain of Cytochrome P450 2D6 (Homo sapiens) (P10635 whole entry, looked up): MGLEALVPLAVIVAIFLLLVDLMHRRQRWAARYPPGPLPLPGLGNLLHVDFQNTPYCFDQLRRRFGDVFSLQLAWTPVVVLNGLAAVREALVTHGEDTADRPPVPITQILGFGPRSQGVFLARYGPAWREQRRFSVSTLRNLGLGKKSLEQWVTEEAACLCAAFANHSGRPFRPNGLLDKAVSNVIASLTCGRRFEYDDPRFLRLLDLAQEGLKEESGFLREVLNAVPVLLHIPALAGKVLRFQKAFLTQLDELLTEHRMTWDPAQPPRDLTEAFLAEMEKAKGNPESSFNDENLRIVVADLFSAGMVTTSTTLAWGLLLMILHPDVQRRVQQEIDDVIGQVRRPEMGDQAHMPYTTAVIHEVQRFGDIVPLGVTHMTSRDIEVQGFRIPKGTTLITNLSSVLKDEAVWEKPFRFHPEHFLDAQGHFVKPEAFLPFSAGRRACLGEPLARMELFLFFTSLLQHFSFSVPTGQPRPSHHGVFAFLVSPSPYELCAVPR
Compound,outcome,"activity change, negative = inhibition"
CC(C)=CCC/C(C)=C/C=C/C(C)=C/C=C/C(C)=C/C=C/C=C(C)/C=C/C=C(C)/C=C/C=C(\C)CCC=C(C)C,inactive,
CC(C)=CCC/C(C)=C/CC/C(C)=C/CC/C(C)=C/CC1=C(C)C(=O)c2ccccc2C1=O,inactive,
Oc1ccc(/C=C/c2cc(O)cc(O)c2)cc1,inactive,
CC/C=C\C/C=C\C/C=C\C/C=C\C/C=C\CCCC(=O)O,inactive,
COC1=C(OC)C(=O)C(C/C=C(\C)CC/C=C(\C)CC/C=C(\C)CC/C=C(\C)CC/C=C(\C)CC/C=C(\C)CC/C=C(\C)CC/C=C(\C)CC/C=C(\C)CCC=C(C)C)=C(C)C1=O,inactive,
CC1=CCC2CC1C2(C)C (stereo not given),inactive,
Cc1ncc(C[n+]2csc(CCO)c2C)c(N)n1,inactive,
CCCCC/C=C\C/C=C\C/C=C\CCCCC(=O)O,,3.71% [at 4.27 µM] (inactive)
O=C(O)/C=C/c1ccccc1,inactive,
CCCCCCCCCCCC(=O)OCC(O)CO (stereo not given),inactive,
